HP1b chromo inh – HP1-beta chromodomain-methylated histone interaction inhibition. AlphaScreen HP1-beta / biotin-H3K9me3 peptide binding. Potency, µM (highest dose often 114 µM), usual class: inhibitors. 0.56% of 390,000 active. P83916; note: nearly all actives have a fitted effect of over 70% in size
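Compound inhibition of the preformed complex between 50 nM HP1-beta and 50 nM biotinylated H3K9me3 peptide was read by AlphaScreen. Buffer was PBS pH 7.4 with 0.01% Tween-20. Incubations ran 30 min at room temperature, with 10 ug/mL donor/acceptor beads.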
BAZ2B block – inhibitors of human BAZ2B bromodomain; Q9UIF8; AlphaScreen BAZ2B-H3K14Ac peptide displacement; Potency, µM (series often up to 114 µM), hits mostly inhibitors; 4.4% of 360,000 active; AID 504333; note: nearly all actives have a fitted effect of over 60% in size
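BAZ2B (50 nM) with biotin-H3(5-23)K14Ac peptide (50 nM) in PBS pH 7.4, 0.01% Tween-20, preformed 30 min, then compound 30 min at room temperature; top concentration 110uM. AlphaScreen streptavidin donor/nickel chelate acceptor beads (10 ug/mL final), 20 min dark, signal read.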
JMJD2A Tudor inh – JMJD2A Tudor domain (human) inhibition; O75164; AlphaScreen JMJD2A-Tudor / H3K4me3 peptide binding; Potency, µM (top dose mostly 114 µM), most hits filed as inhibitors; 4.4% of 390,000 active; note: nearly all actives have a fitted effect of over 50% in size
G9a inh – inhibitors of human histone lysine methyltransferase G9a | Q96KQ7 | G9a H3K9 monomethylation, AlphaScreen, 2 h | Potency, µM (highest dose often 102 µM), hits mostly inhibitors | 8.8% of 350,000 active | AID 504332; note: nearly all actives have a fitted effect of over 75% in size
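Chemiluminescent proximity detection of H3K9 monomethylation, read after 10 min bead incubation in the dark. Reaction: 20 nM G9a, 500 nM biotin-H3K9 peptide, 20 uM SAM cofactor, 2 h, room temperature, following 15 min enzyme-compound preincubation.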
L3MBTL1 inh – blocks human L3MBTL1. Potency, µM (highest dose often 57.1 µM), actives largely listed as inhibitors. Q9Y468. 0.66% of 230,000 active. AlphaScreen L3MBTL1–H3K9me1 peptide binding; note: nearly all actives have a fitted effect of over 60% in size
Target sequence (Q9Y468 whole entry, looked up): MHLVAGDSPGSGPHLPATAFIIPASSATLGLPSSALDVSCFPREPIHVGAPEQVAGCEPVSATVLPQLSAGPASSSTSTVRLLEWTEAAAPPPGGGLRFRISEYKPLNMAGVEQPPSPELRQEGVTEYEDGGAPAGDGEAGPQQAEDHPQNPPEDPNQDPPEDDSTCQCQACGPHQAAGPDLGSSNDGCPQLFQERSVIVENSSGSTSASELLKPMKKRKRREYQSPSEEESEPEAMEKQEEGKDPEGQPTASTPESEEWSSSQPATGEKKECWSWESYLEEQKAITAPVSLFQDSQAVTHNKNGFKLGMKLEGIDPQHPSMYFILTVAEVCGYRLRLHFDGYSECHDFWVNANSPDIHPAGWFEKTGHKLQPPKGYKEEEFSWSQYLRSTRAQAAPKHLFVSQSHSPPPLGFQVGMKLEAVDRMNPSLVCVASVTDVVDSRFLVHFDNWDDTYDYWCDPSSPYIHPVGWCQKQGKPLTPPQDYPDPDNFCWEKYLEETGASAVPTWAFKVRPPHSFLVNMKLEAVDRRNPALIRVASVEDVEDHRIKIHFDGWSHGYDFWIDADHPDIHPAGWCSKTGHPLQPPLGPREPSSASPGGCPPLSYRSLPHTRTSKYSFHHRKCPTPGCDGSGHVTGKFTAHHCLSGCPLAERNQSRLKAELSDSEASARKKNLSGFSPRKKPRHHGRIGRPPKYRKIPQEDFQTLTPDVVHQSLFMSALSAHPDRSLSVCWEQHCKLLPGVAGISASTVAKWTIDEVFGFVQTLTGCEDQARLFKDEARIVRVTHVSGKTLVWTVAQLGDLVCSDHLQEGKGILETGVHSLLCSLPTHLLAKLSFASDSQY
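AlphaScreen assay: L3MBTL1 (50 nM final) was preincubated 30 min at room temperature with biotinylated H3(1-15)K9me1 peptide (75 nM final), then 30 min with library compounds; streptavidin donor and nickel chelate acceptor beads (10 ug/mL final) added, 30 min dark.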
Each line names hits and unclear results; the compound was inactive in the other large screens. Hits are enriched below; roughly 11% of the tested compounds scored in any of these assays. Calls come from the whole dose curve; as a rule, active = well fitted inhibition curve with a large enough effect; inconclusive = small, poorly fitted or top-dose-only effect; inactive = no such curve, though single readings can be large or run the other way.

S=C1Nc2ccccc2Sc2ccccc21	HP1b chromo inh inconclusive, BAZ2B block inconclusive, G9a inh 10µM
Cc1nn(CCc2n[nH]c(=S)n2-c2cccc(Cl)c2)c(C)c1[N+](=O)[O-]	JMJD2A Tudor inh 44.7µM, G9a inh 1.12µM (no result: L3MBTL1 inh)
COc1ccc2c(c1O)-c1cccc3c1C(C2)N(C)CC3 (stereo unspecified)	none (no result: HP1b chromo inh, BAZ2B block, JMJD2A Tudor inh, L3MBTL1 inh)
CC1(C)C(=O)C=C[C@@]2(C)C1=C(O)C(=O)[C@@]1(C)C2CC[C@@]2(C)C(c3ccoc3)C[C@H]3O[C@@]321 (stereo partly specified)	none (no result: HP1b chromo inh, BAZ2B block, JMJD2A Tudor inh, L3MBTL1 inh)
CCCCC[C@@H](/C=C/C=C\C/C=C\C/C=C\CCCC(=O)O)OO	none (no result: HP1b chromo inh, BAZ2B block, JMJD2A Tudor inh, L3MBTL1 inh)
O=C1NC(=S)N(c2ccc(F)cc2)C(=O)/C1=C\c1ccoc1	HP1b chromo inh 5.62µM, BAZ2B block 14.1µM, JMJD2A Tudor inh 3.16µM, G9a inh 7.94µM (no result: L3MBTL1 inh)
Cn1c(=O)oc2cc(S(=O)(=O)N3CCCC(C(=O)N4CCN(c5ccc(Cl)cc5)CC4)C3)ccc21 (stereo unspecified)	none (no result: L3MBTL1 inh)
CC(=O)OC1CC[C@]2(C)C(CCC3C2CC[C@]2(C)C(C4=CC(=O)OC4)C(OC(C)=O)CC32O)C1 (stereo partly specified)	none (no result: HP1b chromo inh, BAZ2B block, JMJD2A Tudor inh, L3MBTL1 inh)
CCn1c(O)c(C(c2ccccn2)c2c(O)n(CC)c(=S)[nH]c2=O)c(=O)[nH]c1=S	BAZ2B block 31.6µM, JMJD2A Tudor inh 3.98µM, G9a inh inconclusive
O=C1NC(=O)N(c2cccc(F)c2)C(=O)/C1=C/c1ccc(N2CCOCC2)cc1	none (no result: G9a inh)
CCOC(=O)c1ccccc1NC(=O)c1c(O)[nH]c(=S)[nH]c1=O	none (no result: BAZ2B block, G9a inh, L3MBTL1 inh)
CCCC(=O)OC(C(Cl)(Cl)Cl)P(=O)(OC)OC (stereo unspecified)	none (no result: HP1b chromo inh, BAZ2B block, JMJD2A Tudor inh, L3MBTL1 inh)
O=C1NC(=S)N(c2ccc(Cl)cc2)C(=O)/C1=C/N1CCN(C(=O)c2ccco2)CC1	G9a inh 50.1µM
Cc1ccc2c(c1)C(=O)CC1(CCC(C(C)(C)C)CC1)O2 (stereo unspecified)	none (no result: L3MBTL1 inh)
CN(C)CCO	none (no result: HP1b chromo inh, BAZ2B block, JMJD2A Tudor inh, L3MBTL1 inh)
Cn1c(-c2ccccc2)c(P(=S)(c2ccccc2)c2ccccc2)c2ccccc21	none (no result: HP1b chromo inh, BAZ2B block, G9a inh, L3MBTL1 inh)
CCCCCCC(C)(C)c1cc(OC)c2c(c1)OC(C)(C)[C@@H]1CC=C(C)C[C@@H]21	none (no result: HP1b chromo inh, BAZ2B block, JMJD2A Tudor inh, L3MBTL1 inh)
O=C1NC(=O)C(=Cc2ccco2)C(=O)N1	JMJD2A Tudor inh 44.7µM (no result: BAZ2B block, G9a inh, L3MBTL1 inh)
O=c1[nH]c(=S)[nH]c(O)c1C(c1ccccn1)c1c(O)[nH]c(=S)[nH]c1=O	BAZ2B block 20µM, JMJD2A Tudor inh inconclusive, G9a inh 5.01µM
O=C(c1cccs1)c1cn(Cc2ccccc2Cl)c2ccccc12	none (no result: L3MBTL1 inh)
O=C1NC(=O)N(c2ccccc2F)C(=O)/C1=C/c1ccc(Oc2ccc([N+](=O)[O-])cn2)cc1	BAZ2B block 56.2µM, JMJD2A Tudor inh inconclusive, G9a inh 20µM (no result: L3MBTL1 inh)
COc1ccc(OCc2nnc(SCC(=O)NCC3CCCO3)n2N)cc1 (stereo unspecified)	HP1b chromo inh inconclusive (no result: BAZ2B block, G9a inh)
CC12CCC3C4CCC(=O)C(O)=C4CCC3C1CCC2OC(=O)CCC1CCCC1 (stereo unspecified)	none (no result: HP1b chromo inh, BAZ2B block, JMJD2A Tudor inh, L3MBTL1 inh)
COc1ccc(N2C(=O)/C(=C/c3cc(C)n(-c4ccc(C)cn4)c3C)C(=O)NC2=S)c(OC)c1	BAZ2B block inconclusive, JMJD2A Tudor inh 39.8µM, G9a inh 31.6µM, L3MBTL1 inh inconclusive
CCc1nn2c(=O)cc(N3CCN(C)CC3)nc2s1	none (no result: HP1b chromo inh, BAZ2B block, G9a inh, L3MBTL1 inh)
Cc1cccc(CN2C(=O)CN=C(c3ccccc3)c3cc(Cl)ccc32)c1	none (no result: L3MBTL1 inh)
CN1CCN(c2ccc(N)cc2Cl)CC1	HP1b chromo inh 28.2µM, BAZ2B block inconclusive, JMJD2A Tudor inh inconclusive, G9a inh 39.8µM (no result: L3MBTL1 inh)
COc1cc(/C=C2\C(=O)NC(=O)N(c3ccccc3)C2=O)c([N+](=O)[O-])cc1OC	G9a inh 10µM
NNC(=O)c1nn(-c2ccccc2)cc1O	L3MBTL1 inh inconclusive (no result: HP1b chromo inh, JMJD2A Tudor inh)
C=CCN1CCc2cccc3c2C1Cc1ccc(O)c(O)c1-3 (stereo unspecified)	G9a inh 0.355µM (no result: HP1b chromo inh, BAZ2B block, JMJD2A Tudor inh, L3MBTL1 inh)
CC[C@H](CO)NC(=O)[C@H]1C=C2c3cccc4[nH]cc(c34)C[C@@H]2N(C)C1	G9a inh 7.94µM (no result: HP1b chromo inh, BAZ2B block, JMJD2A Tudor inh, L3MBTL1 inh)
CCn1c(O)c(C=NCc2ccccc2)c(=O)[nH]c1=S	G9a inh inconclusive (no result: L3MBTL1 inh)
O=[N+]([O-])c1cc([As](=O)(O)O)ccc1O	JMJD2A Tudor inh 89.1µM, L3MBTL1 inh inconclusive
O=C(O)Cn1cc(/C=C2\C(=O)NC(=O)N(c3ccc(Cl)cc3)C2=O)c2ccccc21	BAZ2B block inconclusive, G9a inh inconclusive (no result: L3MBTL1 inh)
